Screens (PubChem)
ZTA DNA inh: blocks Epstein-Barr virus ZTA, an EBNA-1 counter-screen; ZTA-DNA binding, fluorescence polarization; inhibition, % at 11 µM; 320,000 tested, 0.15% active; P03206; in the data active = inhibition above about 33%
EBNA-1 inhibitor: blocks EBNA-1 binding to DNA; inhibition, % at 14.8 µM; EBNA-1 DNA binding, fluorescence polarization; 300,000 tested, 0.34% active; in the data active = inhibition above about 28%
LANA DNA inh: inhibitors of KSHV LANA C-terminal domain DNA binding; AID 504423; 340,000 tested, 0.078% active; inhibition, % at 9 µM; MBP-C-LANA/FAM-LBS DNA binding, fluorescence polarization;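 active = highest replicate inhibition at or above 60% at 9 µM, even if other replicates fall short; inactive = all replicates below 60% inhibition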;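 also: 0% = neutral control wells and 100% = 4 µM acridine orange control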
E coli Lon inh: inhibitors of E. coli Lon protease; P0A9M0; AID 602123; inhibition, % at 7.94 µM; purified E. coli Lon protease, fluorescence polarization; 360,000 tested, 0.42% active; in the data active = inhibition above about 13%, passing the limit was not always enough;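 also: 0% = enzyme with probe and DMSO and 100% = no enzyme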
Keap1-Nrf2 PPI: Keap1-Nrf2 (human) interaction inhibition. Keap1 Kelch-Nrf2 peptide fluorescence polarization, 1536-well. inhibition, % at 9.4 µM. 340,000 tested, 0.15% active. AID 504523; in the data active = inhibition above about 12%;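 also: human Keap1 Kelch domain with fluorescein labeled Nrf2 9mer peptide probe; 0% = neutral control wells and 100% = peptide positive control; higher means more block of Keap1 binding to Nrf2 peptide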
Target sequence (Q14145 whole entry, looked up, the tested form may be a part): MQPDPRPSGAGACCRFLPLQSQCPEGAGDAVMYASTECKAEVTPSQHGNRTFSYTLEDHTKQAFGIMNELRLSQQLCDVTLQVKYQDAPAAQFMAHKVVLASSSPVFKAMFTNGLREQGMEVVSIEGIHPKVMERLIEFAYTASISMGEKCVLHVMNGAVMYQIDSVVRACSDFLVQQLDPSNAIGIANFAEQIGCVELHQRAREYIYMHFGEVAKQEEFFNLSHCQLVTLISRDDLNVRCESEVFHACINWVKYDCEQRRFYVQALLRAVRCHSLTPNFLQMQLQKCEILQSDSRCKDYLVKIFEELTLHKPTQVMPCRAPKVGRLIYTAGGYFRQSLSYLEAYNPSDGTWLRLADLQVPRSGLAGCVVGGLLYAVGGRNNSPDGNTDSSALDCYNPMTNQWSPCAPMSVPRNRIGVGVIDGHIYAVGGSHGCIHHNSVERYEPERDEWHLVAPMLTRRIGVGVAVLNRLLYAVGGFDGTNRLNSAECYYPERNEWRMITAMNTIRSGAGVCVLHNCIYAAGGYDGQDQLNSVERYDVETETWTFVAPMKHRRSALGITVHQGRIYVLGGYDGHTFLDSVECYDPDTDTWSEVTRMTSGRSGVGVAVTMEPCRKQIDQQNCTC
An asterisk follows results filed as active; ? = inconclusive; / = not tested or not shown; + = active, no number. In the library only some 0.85% were active in any assay of this set; here they are far more common.

SMILES	ZTA DNA inh	EBNA-1 inhibitor	LANA DNA inh	E coli Lon inh	Keap1-Nrf2 PPI
CC1OC(COCc2ccccc2)Cc2[nH][nH]c(=O)c21 (centres undefined)	/	/	/	-2	/
CN1C[C@@H]2[C@@H]3C(=O)N(Cc4ccccc4)C(=O)[C@@H]3[C@](Cc3ccccc3)(C1=O)N2C(=O)c1ccc(F)cc1	/	/	3	-6	2
O=S(=O)(O)c1cccc2cccc(Nc3ccccc3)c12	-9	4	96*	8	4
CCOC(=O)C1(CC2CC2)CCN(C(=O)c2cc(OC)nc3ccccc23)CC1	34*	29*	1	-3	-2
O=C(CSc1nccc(=O)[nH]1)NC1CCCCCC1	/	/	2	0	3
CN(CCOc1ccccc1)C(=O)C1CCC(=O)N(CCN2CCOCC2)C1 (centres undefined)	-7	1	0	3	-6
O=C(Nn1cnnc1)c1cc(Br)ccc1Cl	8	-1	0	0	-2
C=C1c2cccc(O)c2C(O)=C2C(=O)[C@]3(O)C(O)=C(C(N)=O)C(=O)[C@@H](N(C)C)[C@@H]3[C@@H](O)[C@H]12	31	13	75*	10	4
Nc1ccc(N(CCO)CCO)cc1	+	193*	15	9	6
Cn1c(/C(C#N)=C/c2cccc(O)c2)nc2ccccc21	-4	-1	1	-2	-8
CCOC(=O)Cn1c(=O)oc2cc(S(=O)(=O)NCc3ccccn3)ccc21	15	3	1	26*	-4
O=C(OCc1ccc(C(=O)c2ccccc2)cc1)c1cccc(-c2nnc(-c3ccccc3)o2)c1	-13	7	0	16*	0
COc1ccc(OC(C)C(=O)NC2CCCCCC2)cc1 (centres undefined)	6	13	0	-10	-8
COc1ccc(/C=C2\Sc3ccc(C(=O)NCC4CCCO4)cc3N(C)C2=O)cc1 (centres undefined)	5	1	0	7	5
Cc1ccc(C)c(S(=O)(=O)Nc2cc(SCC(=O)O)c(O)c3ccccc23)c1	-2	8	3	34*	61*
O=c1c2cc(O)c(O)cc2oc2cc(O)c(C3OC(CO)C(O)C(O)C3O)c(O)c12 (centres undefined)	-3	11	67*	0	-2
C/C(=C\c1ccc2c(c1)OCO2)C1Nc2cccc3cccc(c23)N1	2	/	62*	13	7
O=C(NCCc1ccc(F)cc1)c1cccc2c1C(=O)c1ccc(N3CCC(Cc4ccccc4)CC3)cc1S2(=O)=O	/	/	14	29*	-6
COc1ccc(CC(=O)NNC(=O)c2nn(Cc3ccccc3)c(=O)c3ccccc23)cc1OC	-2	-6	1	-2	-3
O=C(O)C1=CC(=C(c2ccc(O)c(C(=O)O)c2)c2ccc(O)c(C(=O)O)c2)C=CC1=O	111*	93*	/	/	/
Cc1ccc2nc(-c3ccc(NC(=O)COC(=O)c4ccc(Br)o4)cc3)sc2c1	4	35*	-2	11	-5
C#CCOCCOCCOCCNc1nc(N2CCN(C(=O)CCCCCCCCCCNC(=O)[C@H]([C@@H](C)CC)n3cc(CCCCCN)nn3)CC2)nc(N2CCN(C(=O)CCCCCCCCCCNC(=O)[C@@H]([C@H](C)CC)n3cc(CCCCCN)nn3)CC2)n1	65*	-5	/	/	/
N#C/C(=C/Nc1ccccc1F)S(=O)(=O)c1ccc(Cl)cc1	3	0	0	7	3
CN(C(=O)CCc1ccccc1)c1nnc(-c2ccncc2)s1	-24	-11	2	0	-1
O=C(/C=C/Nc1ccc(S(=O)(=O)Nc2ncccn2)cc1)c1ccc(Cl)c(Cl)c1	-5	-4	20	-14	15*
SMILES	ZTA DNA inh	EBNA-1 inhibitor	LANA DNA inh	E coli Lon inh	Keap1-Nrf2 PPI
N#Cc1c(NCc2ccccc2)ccnc1Cl	-2	-4	1	0	-2
CCN(CC)c1ccc(N=C2C(=O)Nc3ccccc32)cc1	+	+	0	-3	2
Cc1ccc(S(=O)(=O)N2C[C@H]3C(=O)C[C@@H](c4ccccc4)N(S(=O)(=O)c4ccccc4C)[C@H]3C[C@H]2c2ccccc2)cc1	/	/	/	-12	/
O=C(NCc1cccc(F)c1)c1cccc2c1C(=O)c1ccc(N3CCC(Cc4ccccc4)CC3)cc1S2(=O)=O	/	/	17	39*	6
CCCCCCNCC(=O)N1CCC(Cc2ccccc2)CC1	-5	6	0	3	2
CC(=O)Nc1cccc(C2=CC(c3ccco3)n3ncnc3N2)c1 (centres undefined)	-4	7	/	/	/
c1ccc(CCn2nnnc2CN2CCCc3ccccc32)cc1	-1	-4	-1	13	2
O=C(O)CCC1c2cc3c4cc2OC2Oc5cc6c(cc51)C(CCC(=O)O)c1cc5c7cc1OC(O6)c1cc6cc(c1)Oc1cc(cc(C(=O)O)c1)Oc1cc8cc(c1)C(Oc1cc(c(cc1C5CCC(=O)O)C3CCC(=O)O)OC(O4)c1cc(cc(c1)Oc1cc(cc(C(=O)O)c1)O8)Oc1cc(cc(C(=O)O)c1)Oc1cc(cc2c1)Oc1cc(cc(C(=O)O)c1)O6)O7 (centres undefined)	106*	102*	/	/	/
CC1(C)C(/C=C/C=C/C=C/C=C2\N(CCCCS(=O)(=O)O)c3ccc4ccccc4c3C2(C)C)=[N+](CCCCS(=O)(=O)[O-])c2ccc3ccccc3c21	61*	51*	27	-26	-8
CC(C)C(=O)N1CCC1(C)C(=O)Nc1cccc(Oc2ccccc2)c1 (centres undefined)	/	/	/	-1	/
Cc1nn(C)c(C)c1N1C(=O)c2cccc3c(Br)ccc(c23)C1=O	-9	4	-1	6	-5
O=C(O)c1cccc2c1C(=O)c1ccc(N3CCCC3)cc1S2(=O)=O	3	/	8	48*	-32
COc1cccc(-n2c(SCC(=O)NCC3CCCO3)nc3c([nH]c4ccccc43)c2=O)c1 (centres undefined)	-8	-2	-3	-2	-7
NC(=O)c1ccc(NC(=O)C2COc3ccccc3O2)cc1 (centres undefined)	3	-9	/	-3	69*
CC(C)N1C(=O)CC(Nc2cccc3cccc(N)c23)C1=O (centres undefined)	/	/	-1	-2	-3
Cc1cc(Nc2cc(Cl)nc(Sc3ccc(NC(=O)C4CC4)cc3)n2)n[nH]1	5	-2	3	8	-3
CN(CCC#N)C(=O)COC(=O)C1c2ccccc2Oc2ccccc21	-8	6	0	2	-5
O=S1(=O)c2cccc3cccc(c23)N1CCBr	-9	3	1	-7	1
C#CCOCCOCCOCCNc1nc(N2CCN(C(=O)CCCCCCCCCCNC(=O)[C@H]([C@@H](C)CC)n3cc(CCCCN=C(N)N)nn3)CC2)nc(N2CCN(C(=O)CCCCCCCCCCNC(=O)[C@H]([C@@H](C)CC)n3cc(CCCCN=C(N)N)nn3)CC2)n1	147*	-2	/	/	/
O=C(CCNC(=O)c1ccccc1Cl)Nc1ccc(S(=O)(=O)N2CCOCC2)cc1	/	/	/	0	/
O=C(C1=NN(c2ccccc2)C2C(=O)N(c3cccc(Cl)c3)C(=O)C12)c1ccccc1 (centres undefined)	3	9	61*	-40	?
Cc1nc2c(=O)[nH]c(=S)[nH]c2[nH]c1=O	/	/	103*	-204	?
Cc1ccc(Nc2nc3ccccc3n3nnnc23)cc1	-2	34*	0	-23	1
O=C(O)c1ccccc1-c1ccc(/C=c2\sc3nc4cc(Br)cnc4n3c2=O)o1	22	4	74*	-45	-21
CC(C)NC(=O)N(C)C[C@H]1Oc2c(NC(=O)C3CC3)cccc2C(=O)N([C@H](C)CO)C[C@@H]1C	/	/	-2	-2	-1
O=C(N/N=C/c1cccs1)c1cccc(NC(=O)c2ccc(Cl)cc2)c1	6	59*	/	/	/
